# An excerpt weighted towards active compounds, which were near 3.5% of everything screened.
# FBW7 act – human FBW7 E3 ligase activation, primary screen. Q969H0. AlphaScreen FBW7–phospho-cyclin E peptide binding, activator screen. AID 1259310. normalized activity (activation), % at 26.1 µM. 650,000 tested, 0.13% active; in the data active means normalized activity above about 1.9%;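 further: purified mutant Fbw7 with reduced substrate affinity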
# TEAD-YAP block – TEAD-YAP interaction inhibition; HEK-TIYL cells, TEAD-Gal4/YAP UAS-luciferase luminescence; inhibition, % at 9.12 µM; 640,000 tested, 1.4% active; AID 1259422; in the data active means inhibition above about 32%;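 further: 0% = median of test compound wells and 100% = reference inhibitor wells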
# GPR151 activ – activators of human GPR151 | Q8TDV0 | AID 1508602 | activation, % at 11.2 µM | 650,000 tested, 1% active | PathHunter beta-arrestin GPR151 cells, luminescence; in the data active means activation above about 4.9%;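 further: 0% = median of compound wells and 100% = cells with positive control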
# Target sequence (Q8TDV0 whole entry, looked up): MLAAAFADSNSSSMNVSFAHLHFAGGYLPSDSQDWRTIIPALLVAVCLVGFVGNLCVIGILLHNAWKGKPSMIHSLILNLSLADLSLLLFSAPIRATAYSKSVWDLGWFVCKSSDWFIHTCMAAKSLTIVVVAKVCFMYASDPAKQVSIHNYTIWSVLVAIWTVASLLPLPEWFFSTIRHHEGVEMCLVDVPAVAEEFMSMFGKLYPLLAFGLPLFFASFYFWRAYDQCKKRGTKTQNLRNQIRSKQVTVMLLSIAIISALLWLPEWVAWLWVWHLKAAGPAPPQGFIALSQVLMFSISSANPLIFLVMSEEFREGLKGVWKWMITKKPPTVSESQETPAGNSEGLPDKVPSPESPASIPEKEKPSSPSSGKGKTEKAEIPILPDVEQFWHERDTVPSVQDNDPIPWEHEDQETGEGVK
# MITF inh – inhibitors of human MITF. AlphaScreen MITF homodimerization, bead proximity signal. inhibition, % at 2.6 µM. 650,000 tested, 0.91% active; in the data active means inhibition above about 50%;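 further: 0% = vehicle wells with protein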
# GPR151 confirm – human GPR151 activation, confirmation screen | AID 1508609 | shares compounds with GPR151 activ | 6,700 tested, under 10 active | GPR151 PathHunter beta-arrestin cells, luminescence, 90 min; % of EA-reagent control over plate median | activation, % at 11.2 µM;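 active means mean percent activation across replicates above the confirmation screen cutoff of 4.91%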
# GPR119 counter – activates human GPR119 in a GPR151 counter-screen. shares compounds with GPR151 activ. GPR119 PathHunter beta-arrestin cells, luminescence, 90 min; 0 = compound-well median, 100 = enzyme-acceptor control. activation, % at 11.2 µM. 6,700 tested, 0.3% active. AID 1508611;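 active means mean percent activation in the counterscreen above 29.09%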;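 further: counterscreen on off-target GPR119 to flag nonselective hits from the GPR151 activator screen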
# * marks the source's active call; other numbers are inactive results; . = not tested or not shown.
SMILES,FBW7 act,TEAD-YAP block,GPR151 activ,MITF inh,GPR151 confirm,GPR119 counter
O=C(Cn1cc(/C=C2\SC(=S)NC2=O)c2ccccc21)NCc1cccs1,0,6,6.8*,7,1,-3
O=C(c1oc2ccccc2c1N1CCCCC1)N1CCCCC1,0,10,5.0*,0,-1,0
O=C(/C=C\N1CCCCC1)c1ccc(Cl)cc1,0,-13,6.1*,15,-2,-26
Cc1cccc(CN2CCN(Cc3nc(-c4ccc(F)cc4)cs3)CC2CCO)n1 (stereo unspecified),0,1,10*,-9,1,5
CC(NC(=O)C1(c2ccc(Cl)cc2)CC1)c1nc(-c2cccnc2)n[nH]1 (stereo unspecified),0,9,-1,-11,.,.
COc1cc(/C=N/NC(=O)CCN2CCN(C)CC2)ccc1O,0,-4,0,23,.,.
CCOc1ccccc1C(=O)Nc1ccc(S(=O)(=O)NC(C)CC)cc1 (stereo unspecified),0,6,13*,6,0,1
CC(C)(C)CN1CCCC(CNS(=O)(=O)c2cccc3cccnc23)C1 (stereo unspecified),0,3,6.4*,19,0,-8
OCC1CCCN1c1nc(NCc2ccccc2)c2ncn(-c3ccsc3)c2n1 (stereo unspecified),0,0,1,-1,.,.
Cc1c(C)c(CSc2nc3ccccc3s2)c(C)c(C)c1Br,0,-5,3,-9,.,.
CCCNCCC1CCC(=O)N1CCc1cccc(OC)c1 (stereo unspecified),0,-11,6.7*,9,-1,10
Cc1ccc(NC(=O)C(=O)N/N=C/c2ccc([N+](=O)[O-])cc2)cc1C,0,-18,15*,-18,0,14
COc1ccc(CNc2nc(SCC(=O)c3ccc(Cl)cc3)nc3ccccc23)cc1,0,4,0,8,.,.
CCC(CO)Nc1ccc2ncc(-c3cccc(N(C)C)c3)n2n1 (stereo unspecified),0,5,6.4*,-18,0,-4
Cc1nn(C)c(C)c1-c1nc2c(NCc3cccnc3)ncnc2n1C(C)C,1,-4,7.1*,12,-1,-13
Cc1ccc(Nc2nc(N3CCOCC3)nc3c2cnn3C)c(C)c1,0,-2,5.4*,2,0,4
O=C(COC(=O)/C=C/c1ccc(Br)o1)NC(=O)C1COc2ccccc2O1 (stereo unspecified),0,0,-2,10,.,.
CC#CCN1C(=O)NC(CCc2ccccc2)(C2CCN(C(=O)C#CC)CC2)C1=O (stereo unspecified),0,3,7.0*,9,0,4
CC(=O)N1CCN(Cc2cccc(F)c2)CC1,0,15,5.4*,10,0,3
Cc1ccc(-c2nc3nnnn3nc2-c2ccc(C)cc2)cc1,0,-14,-1,4,.,.
COc1ccc(C2C(C(C)=O)=C(C)N=c3s/c(=C\c4cccnc4)c(=O)n32)c(OC)c1 (stereo unspecified),0,-1,7.1*,10,-1,4
O=[N+]([O-])c1ccc(S(=O)(=O)Nc2ccc(-c3nc4ccccc4[nH]3)cc2)cc1,0,-18,0,-4,.,.
O=C(CNC(=O)c1ccccc1)OCc1ccc([N+](=O)[O-])cc1,0,-1,2,-2,.,.
Cc1ccc2c3c(ccc2n1)NC1=C(C(=O)CCC1)C3c1ccccc1C (stereo unspecified),0,2,1,4,.,.
CCN(CC)c1ccc(C(=O)NCCO)cc1,0,-9,0,14,.,.
SMILES,FBW7 act,TEAD-YAP block,GPR151 activ,MITF inh,GPR151 confirm,GPR119 counter
COc1cccc(-c2cc(C(=O)Nc3ccc(F)cc3F)on2)c1,0,-7,-1,4,.,.
COc1ccc(C2CC(=O)C3=C(C2)NC(C)=C(C(=O)OC2CCCC2)C3c2ccccc2OC)cc1OC (stereo unspecified),0,4,0,6,.,.
Cc1cc(S(=O)(=O)N2CCN(c3ccc(F)cc3)CC2)c(Cl)cc1Cl,0,-11,5.3*,5,1,5
CC(C)c1ccc(N(C)S(=O)(=O)c2ccc3[nH]cc(C(=O)NCCc4ccccc4)c(=O)c3c2)cc1,1,1,0,-5,.,.
Cn1c(=O)c(=O)n(C)c2cc(S(=O)(=O)N3CCN(C(=O)c4ccco4)CC3)ccc21,0,1,15*,6,1,-2
CCOC(=O)c1sc2ncn(Cc3ccc(C(F)(F)F)cc3)c(=O)c2c1C,0,-3,6.2*,9,1,11
CCOc1ccc(NC(=O)c2sc3nc4c(c(-c5ccc(C)o5)c3c2N)CCCC4)cc1,0,1,0,12,.,.
O=C(CSc1ccc(F)cc1)Nc1nc(-c2ccc(F)cc2)cs1,0,12,7.7*,3,-2,12
O=C(N1CCCC1)N1c2ccccc2Sc2ccccc21,1,29,-1,12,.,.
CN1CCN(S(=O)(=O)c2ccc3c(c2)NC(=O)CC(=O)N3)CC1,1,1,-2,13,.,.
CCCn1c(C2CC2)nc2ccccc21,0,-2,9.9*,-1,0,2
CCCCNc1nc2cc(OC)c(OC)cc2c2nc(-c3cccnc3)nn12,0,-14,0,-7,.,.
CC(=O)NC1=NC(=O)/C(=C/c2cc(C)n(-c3ccc4c(c3)OCO4)c2C)S1,0,4,0,2,.,.
C=CCOc1ccccc1/C=N/n1nnnc1N,1,19,3,8,.,.
Cc1cccc(NS(=O)(=O)c2ccc3c(c2)C(C)(C)C(=O)N3C)c1C,1,6,0,14,.,.
O=C(O)CCN1C(=O)/C(=C/c2cccc(O)c2)SC1=S,0,2,2,-2,.,.
COC(=O)C1CCN(C(=O)CC(C)(C)C)CC1,0,-2,6.1*,17,2,3
CCOc1ccccc1NC(=O)c1ccccc1NS(C)(=O)=O,0,10,0,-6,.,.
CCCCN(C)C(=O)CN1C(=O)C(CC)Oc2ccc(C)cc21 (stereo unspecified),0,-2,8.8*,-16,0,-9
CC(=O)Oc1ccc(C2Nc3ccc(C(C)=O)cc3C3C=CCC32)cc1 (stereo unspecified),0,4,-1,12,.,.
Cc1ccc2nc(-c3ccc(C)c(C)c3)cc(C(=O)OCC(=O)c3ccc([N+](=O)[O-])cc3)c2c1,0,4,5.6*,7,0,7
CCN1CCN(c2ncnc3sc(C(=O)Nc4ccc(F)cc4Cl)c(C)c23)CC1,0,-16,-1,1,.,.
COC(=O)c1ccccc1NC(=O)Cc1ccc(Br)cc1,0,6,-1,-1,.,.
O=C(Nc1ccc(F)cc1)C(Cc1ccccc1)NS(=O)(=O)c1cccs1 (stereo unspecified),0,6,0,9,.,.
Cc1nc2c(C(=O)N3CCN(c4cccc(Cl)c4)CC3)cnn2c(C)c1Cc1ccccc1Cl,0,12,5.3*,2,0,-5
CN(CC(=O)NN)S(=O)(=O)c1ccc(Cl)cc1,0,-9,6.3*,5,1,10
Cc1cc(Nc2ccc(Oc3ccccc3)cc2)nc(NCCCN2CCCC2=O)n1,0,15,6.8*,5,-1,3
CC(=O)Nc1ccc(Nc2nc(Nc3ccc(N4CCOCC4)cc3)nc3c2ncn3-c2ccccc2)cc1,0,-2,-2,8,.,.
CCn1c(/C(C#N)=C/c2ccc(Br)cc2)nc2ccccc21,0,-9,0,7,.,.

# Screens from PubChem.
